Test results published in PubChem BioAssay AID624255 (Broad Institute, 2012).
Values joined by “and” are separate entries in the source; they are usually repeats but may differ in a detail not shown here. Identical values can stand only once. Hit rate of the full screen: of about 77,000 compounds, about 4,600 (6%) were called active. About 1% were inconclusive and are not listed. Shown is part of a subset that was picked to be rich in actives. A number with no mark means an inactive call.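 Rule for the calls: active = mean inhibition above about 93%, with at least 55% of replicates each passing it (limit read from the data, passing the limit was not always enough); inconclusive = only one of those two conditions holds; inactive = neither condition holds.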

Experiment: T. cruzi intracellular proliferation inhibitors, primary screen, cell-based, beta-gal Tulahuen parasites, NIH3T3 host, luminescence (AID 624255)
Conditions: T. cruzi beta-gal in NIH3T3, GalScreen luminescence, 90 h; at 8.34 µM; hits give high values

Structure (SMILES) | inhibition
C[C@H](O)C#Cc1ccc2c(c1)O[C@H](CN(C)C(=O)C1CCCCC1)[C@@H](C)CN([C@H](C)CO)S2(=O)=O | 60.6%
C[C@H]1CN([C@@H](C)CO)C(=O)CCCn2cc(nn2)CO[C@@H]1CN(C)S(=O)(=O)c1ccc(-c2ccccc2)cc1 | 3.26% and 11.9%
C[C@@H]1CCCCO[C@H](CN(C)S(=O)(=O)c2ccc(Cl)cc2)[C@H](C)CN([C@H](C)CO)C(=O)c2cc(NC(=O)NC3CCCCC3)ccc2O1 | 92.2%
Cc1cccc(S(=O)(=O)N2C[C@H]3[C@@H](c4ccccc42)[C@H](CO)N3Cc2ccc3c(c2)OCO3)c1 | 72.7%
C[C@@H]1CN([C@@H](C)CO)C(=O)c2cc(NC(=O)C3CCCCC3)ccc2O[C@@H](C)CCCCO[C@@H]1CN(C)C(=O)Nc1ccccc1 | 3.47%
C[C@@H]1CN([C@@H](C)CO)S(=O)(=O)c2ccc(C3=CCCC3)cc2O[C@@H]1CN(C)Cc1ccncc1 | 69.1%
COc1ccccc1C#Cc1ccc([C@@H]2[C@H](CO)N3CCCCN(C(=O)C4CCCC4)C[C@@H]23)cc1 | 109% (active)
C[C@H](CO)N1C[C@H](C)[C@H](CN(C)S(=O)(=O)c2ccccc2)Oc2ncc(-c3cccc(C(F)(F)F)c3)cc2C1=O | 118% (active)
C[C@H]1CN([C@@H](C)CO)S(=O)(=O)c2ccc(C#Cc3ccncc3)cc2O[C@@H]1CN(C)C(=O)Nc1ccc2c(c1)OCO2 | 86.1%
CCCC#Cc1ccc([C@H]2[C@@H](CO)N3CCCCN(S(=O)(=O)CC)C[C@H]23)cc1 | 65.9%
CC(C)(O)C#Cc1ccc([C@H]2[C@@H](CO)N3CCCCN(C(=O)c4ccncc4)C[C@H]23)cc1 | 10.9%
N#C[C@H]1[C@H](c2ccc(-c3ccccc3)cc2)[C@@H](CO)N1C(=O)Cc1ccccc1 | 79.5%
C[C@@H]1CCCCO[C@H](CN(C)C(=O)Nc2ccc(C(F)(F)F)cc2)[C@H](C)CN([C@H](C)CO)C(=O)c2cc(NC(=O)Nc3ccc(C(F)(F)F)cc3)ccc2O1 | 120% (active)
O=C([C@H]1[C@H](CO)[C@H]2Cn3c(ccc(C4=CCCC4)c3=O)[C@@H]1N2C(=O)c1ccncc1)N1CCCCC1 | 34.7%
C[C@@H]1CN([C@@H](C)CO)S(=O)(=O)c2ccc(C3=CCCC3)cc2O[C@H]1CN(C)C(=O)CC1CC1 | 36%
OC[C@H]1[C@H](c2ccc(-c3cccnc3)cc2)[C@H]2CN(Cc3ccccn3)CCCCN21 | 79.7%
CN1c2ccc(-c3ccccc3)cc2[C@@H]2[C@@H](CCN2C(=O)c2ccccc2)[C@H]1CO | 62.4%
COCC(=O)Nc1ccc2c(c1)OC[C@H](C)N(C(=O)c1ccccn1)C[C@@H](C)[C@H](OC)CN(C)C2=O | 26.6%
CCCC#Cc1ccc2c(c1)O[C@@H](CN(C)CCC)[C@@H](C)CN([C@H](C)CO)S2(=O)=O | 63.4%
COc1ccc(CN(C)C[C@@H]2Oc3ccc(NS(=O)(=O)c4ccc(F)cc4)cc3C(=O)N([C@@H](C)CO)C[C@@H]2C)cc1 | 11.1%
Cc1ccccc1-c1ccc2c(c1)O[C@H](CN(C)C)[C@@H](C)CN([C@H](C)CO)S2(=O)=O | 30%

Structure (SMILES) | inhibition
C[C@H](CO)N1C[C@H](C)[C@H](CN(C)Cc2ccncc2)Oc2cc(-c3ccncc3)ccc2S1(=O)=O | 111% (active)
CCCNC(=O)N(C)C[C@H]1Oc2ncc(C#Cc3ccncc3)cc2C(=O)N([C@@H](C)CO)C[C@@H]1C | 12.1%
CC(C)NC(=O)N1CCCCN2[C@@H](CO)[C@@H](c3ccc(C#C[C@@H](C)O)cc3)[C@@H]2C1 | 75.5%
CN1c2ccc(-c3ccccc3F)cc2[C@H]2[C@H](CCN2C(=O)Cc2ccccn2)[C@H]1CO | 81%
O=C(C1CC1)N1CCCCN2[C@H](CO)[C@H](c3ccc(-c4cccc(F)c4)cc3)[C@H]2C1 | 95.6% (active)
C[C@H](O)C#Cc1ccc([C@H]2[C@H](CO)N3CCCCN(C(=O)c4ccc(F)cc4)C[C@@H]23)cc1 | 66.2%
COc1ccc(-c2ccc3c(c2)[C@H]2[C@H](CCN2C(=O)C2CCOCC2)[C@H](CO)N3C)cc1 | 1.27%
O=C(C[C@@H]1CC[C@H](NC(=O)Cc2ccccn2)[C@H](CO)O1)NCCc1ccncc1 | -62.5%
COc1cccc(NC(=O)Nc2ccc3c(c2)C(=O)N(C)[C@@H]2CC[C@@H](CC(=O)NCCc4ccccc4)O[C@H]2CO3)c1 | 52.2%
CNC[C@H]1Oc2cc(C#Cc3ccccn3)ccc2S(=O)(=O)N([C@H](C)CO)C[C@@H]1C | 92.5%
CN1C(=O)c2cc(NS(C)(=O)=O)ccc2OC[C@H]2O[C@H](CC(=O)NCc3ccccc3)CC[C@H]21 | -19.6%
CCCC#Cc1ccc2c(c1)O[C@@H](CN(C)C(=O)CC)[C@@H](C)CN([C@H](C)CO)S2(=O)=O | 67%
COCC(=O)N1[C@H](CO)[C@@H](c2ccc(C#Cc3ccccc3F)cc2)[C@@H]1C#N | 97.7% (active)
Cn1cnc(S(=O)(=O)N2C[C@H](O)COC[C@@H]3O[C@H](CC(=O)NCc4cccc(F)c4)CC[C@H]32)c1 | 34.3%
C[C@@H]1CN([C@H](C)CO)C(=O)c2cc(NS(C)(=O)=O)ccc2O[C@@H](C)CCCCO[C@H]1CN(C)S(=O)(=O)c1cn(C)cn1 | 104% (active)
C[C@@H]1CN([C@H](C)CO)C(=O)c2cc(NC(=O)Nc3ccccc3)ccc2O[C@@H](C)CCCCO[C@H]1CN(C)Cc1ccc(C(F)(F)F)cc1 | 73.3%
C[C@@H]1CN([C@@H](C)CO)S(=O)(=O)c2ccc(C#CCC3CCCC3)cc2O[C@@H]1CN(C)C | 2.02%
COc1cccc(C#Cc2ccc([C@@H]3[C@H](C#N)N[C@H]3CO)cc2)c1 | 101% (active)
CO[C@@H]1CN(C)C(=O)c2cc(NC(=O)c3cccc(F)c3)ccc2OC[C@H](C)N(C)C[C@@H]1C | 13.5%
C[C@H]1CN([C@@H](C)CO)S(=O)(=O)c2ccc(C#CC3CCCC3)cc2O[C@@H]1CN(C)C(=O)c1cccc(F)c1 | 115% (active)
C/C=C/c1ccc([C@H]2[C@H]3CN(S(=O)(=O)c4ccccc4)CCCCN3[C@H]2CO)cc1 | 123% (active)

Structure (SMILES) | inhibition
Cc1noc(C)c1NC(=O)Nc1ccc2c(c1)C(=O)N([C@@H](C)CO)C[C@@H](C)[C@H](CN(C)C(=O)Nc1ccc(C(F)(F)F)cc1)OCCCC[C@@H](C)O2 | 27.1%
N#C[C@@H]1N[C@@H](CO)[C@@H]1c1ccc(C#Cc2ccccc2F)cc1 | 79.1%
O=C(C[C@H]1CC[C@H]2[C@@H](COC[C@@H](O)CN2CCC(F)(F)F)O1)NCc1ccc2c(c1)OCO2 | -35.7%
C[C@@H]1CN([C@@H](C)CO)C(=O)c2cc(NS(C)(=O)=O)ccc2O[C@@H](C)CCCCO[C@@H]1CN(C)S(=O)(=O)c1cn(C)cn1 | -54%
CN1c2ccc(Br)cc2[C@H]2[C@H](CCN2S(=O)(=O)c2ccccc2)[C@@H]1CO | 95.5%
CO[C@@H]1CN(C)C(=O)c2cc(NC(=O)C3CCC3)ccc2OC[C@H](C)N(Cc2nccs2)C[C@H]1C | -2.54%
C/C=C/c1ccc([C@@H]2[C@@H](CO)N(C(=O)CC)[C@H]2CN(C)C(=O)C2CC2)cc1 | 15%
O=C(Nc1ccc(C(F)(F)F)cc1)N[C@@H]1CC[C@@H](CCNC(=O)c2ccccc2F)O[C@H]1CO | 57.5%
CC(C)C#Cc1ccc2c(c1)O[C@@H](CN(C)Cc1ccncc1)[C@@H](C)CN([C@@H](C)CO)S2(=O)=O | 122% (active)
CNC(=O)C[C@H]1CC[C@H]2[C@@H](COc3ccc(NS(=O)(=O)c4ccc(F)cc4)cc3C(=O)N2C)O1 | 17.2%
COc1cccc(S(=O)(=O)N[C@@H]2CC[C@H](CCNC(=O)Cc3ccncc3)O[C@@H]2CO)c1 | -52.5%
O=C(Nc1ccccc1F)N1C[C@@H]2[C@H](c3ccccc31)[C@@H](CO)N2C(=O)Nc1ccccc1 | 8.53%
CNC(=O)C[C@@H]1CC[C@@H]2[C@@H](COc3ccc(NC(=O)Cc4cccs4)cc3C(=O)N2C)O1 | -40.4%
COc1ccc(S(=O)(=O)N(C)C[C@@H]2Oc3c(NC(=O)NC(C)C)cccc3C(=O)N([C@@H](C)CO)C[C@@H]2C)cc1 | 11.6%
COc1ccc(NC(=O)Nc2ccc3c(c2)C(=O)N([C@H](C)CO)C[C@H](C)[C@@H](CN(C)S(=O)(=O)c2ccc(OC)cc2)OCCCC[C@H](C)O3)cc1 | -12%
CN1c2ccc(-c3ccccc3)cc2[C@@H]2[C@@H](CCN2C(=O)c2ccncc2)[C@@H]1CO | 103% (active)
CN1C(=O)c2cc(NC(=O)c3cnccn3)ccc2OC[C@@H]2O[C@H](CC(=O)N[C@@H]3CCN(Cc4ccccc4)C3)CC[C@@H]21 | 105% (active)
COc1ccc(CN(C)C[C@@H]2OCCCC[C@H](C)Oc3ccc(NS(=O)(=O)c4cccs4)cc3C(=O)N([C@H](C)CO)C[C@@H]2C)cc1 | 44.9%
CN(C)C(=O)[C@@H]1[C@@H](CO)[C@@H]2Cn3c(cccc3=O)[C@@H]2N1C(=O)C1CCC1 | -8.64%
COc1cccc(NC(=O)N2CC[C@@H]3[C@@H](CO)N(C)c4ccc(-c5cccc(F)c5)cc4[C@@H]32)c1 | 30.5%
